Results filed as inconclusive are left out. Active and inactive are the calls of the source. The call rests on the fitted dose curve.

This note sets out measurements from PubChem BioAssay AID942 (National Center for Advancing Translational Sciences (NCATS), 2007).

The nature of this experiment: Confirmation Concentration-Response Assay for Anthrax Lethal Toxin Internalization. The following applies: FRET ratio (460/530 nm); series mostly up to 46.1 µM.
`O=C(Nc1ccc([N+](=O)[O-])cc1Cl)c1cc(Cl)cc(Cl)c1O`: the Potency was 3980 nM (active).

Regarding `COc1ccc2c(c1OC)C(=O)OC2c1ccc(O)cc1` (stereo unspecified), the Potency result was “inactive”.

In the case of `Cc1ccc2c(c1)-c1c(cnn1CC(=O)Nc1ccccc1N1CCN(C)CC1)CO2`, the Potency was 3980 nM (active).

On to `O=C(Nc1c(Cl)cc([N+](=O)[O-])cc1Cl)c1cc(Cl)cc(Cl)c1O`, for which the Potency was 10000 nM (active).

As for `COc1cc([C@@H]2c3cc4c(cc3[C@H](OC(C)=O)[C@H]3COC(=O)[C@H]23)OCO4)cc(OC)c1OC`, the Potency is 794 nM (active).

Take `Cc1ccc2oc(=O)c3cnn(CC(=O)Nc4ccccc4N4CCN(C)CC4)c3c2c1`: the Potency was 2000 nM (active).

For the molecule `COc1ccc2c(c1OC)C(=O)OC2CC(=O)c1ccc2c(c1)OCO2` (stereo unspecified), the Potency result is “inactive”.

For the molecule `COc1ccc(Cl)cc1C(=O)Nc1ccc([N+](=O)[O-])cc1Cl`, the Potency result was “inactive”.

Regarding `COc1cc([C@@H]2c3cc4c(cc3[C@H](O)[C@H]3COC(=O)[C@H]23)OCO4)cc(OC)c1OC`, the Potency is 794 nM (active).

As for `O=C(Nc1ccc([N+](=O)[O-])cc1Cl)c1cc(Br)ccc1O`, the Potency was 794 nM (active).

Turning to `Cc1ccc2oc(=O)c3cnn(CC(=O)N4CCN(c5ccccc5)CC4)c3c2c1`, the Potency was 5010 nM (active).

`COc1cc2c(OC(C)=O)c3c(c(-c4ccc5c(c4)OCO5)c2cc1OC)C(=O)OC3`: the Potency is 39.8 nM (active).

For the molecule `Nc1ccc(NC(=O)c2cc(Cl)ccc2O)c(Cl)c1`, the Potency result was “inactive”.

In the case of `O=C(Nc1ccc([N+](=O)[O-])cc1Cl)c1ccccc1O`, the Potency is 6310 nM (active).

On to `COc1cc2c(O)c3c(c(-c4ccc5c(c4)OCO5)c2cc1OC)C(=O)OC3`, for which the Potency was 50.1 nM (active).

Take `COc1ccc(C2C3=C(COC3=O)Oc3cc4c(cc32)OCO4)cc1OC` (stereo unspecified): the Potency result is “inactive”.
